Bioassay records (PubChem BioAssay)
Candida biofilm: kills Candida albicans biofilms. C. albicans biofilm + clotrimazole, Alamar Blue. AID 834. inhibition, % at 6 µM. actives 0.14% (n = 85,000);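 active = inhibition above 20%; inactive = inhibition below 20%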;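 also: preformed 24 hr biofilms exposed to compound for 48 hr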
ERb SRC1 inh: ER-beta (human) coactivator binding inhibition; actives 1.3% (n = 86,000); Q92731; TR-FRET ER-beta LBD / SRC1-Cy5 peptide binding; receptor agonist-loaded with 1 µM estradiol; inhibition, % at 25.6 µM;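 active = compounds whose percent inhibition of the receptor-coactivator binding signal exceeds about 50% in the single-dose screen, limit read from the data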
ERa coact pot: enhances coactivator binding to human estrogen receptor alpha; P03372; TR-FRET ERalpha-LBD/SRC-Cy5 coactivator binding, 2 h; 100 = basal binding, no effect; coactivator binding (% of control), % at 25.6 µM; actives 1.3% (n = 86,000); AID 639; in the data active = activity above about 200%;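 also: binding measured in presence of low estradiol as agonist stimulus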
Smad3 FoxH1 inh: Smad3 (human) transcription factor binding inhibition. P84022. TR-FRET Smad3/Dy647-FoxH1 peptide binding, europium anti-His. inhibition, % at 25 µM. actives 0.29% (n = 88,000);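 active = compounds that reduce the energy-transfer binding signal between the protein and its labelled peptide by more than half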
Target sequence (P84022 whole entry, looked up): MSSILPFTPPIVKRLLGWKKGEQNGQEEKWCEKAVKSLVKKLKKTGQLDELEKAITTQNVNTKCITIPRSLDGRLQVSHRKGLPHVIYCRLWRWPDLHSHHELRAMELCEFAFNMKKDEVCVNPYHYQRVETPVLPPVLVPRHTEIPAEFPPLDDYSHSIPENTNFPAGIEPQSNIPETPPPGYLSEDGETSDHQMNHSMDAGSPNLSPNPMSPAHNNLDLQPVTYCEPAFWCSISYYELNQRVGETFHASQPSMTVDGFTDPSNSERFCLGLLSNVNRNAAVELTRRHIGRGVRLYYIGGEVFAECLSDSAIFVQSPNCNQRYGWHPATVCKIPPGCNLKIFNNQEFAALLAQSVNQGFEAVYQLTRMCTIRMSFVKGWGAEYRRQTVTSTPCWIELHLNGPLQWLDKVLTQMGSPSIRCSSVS
ERa coact inh: blocks coactivator binding to human estrogen receptor alpha | P03372 | TR-FRET ER-alpha LBD / SRC-1 peptide, estradiol-bound | inhibition, % at 25.6 µM | actives 1.7% (n = 86,000); in the data active = inhibition above about 50%
Hits are given with their value; [ ] = remark or other dose. A selection: hits, their analogues and other compounds. The true share with any hit is near 3.8%.

`Oc1ccc(Cc2cc(Cl)cc(Cl)c2O)cc1Cl` gave Smad3 FoxH1 inh inactive.
`NCCNC[C@H](O)CO` gave Smad3 FoxH1 inh inactive.
CCOc1ccccc1C(=O)N1CCN=C1SC was read as Candida biofilm inactive, ERb SRC1 inh 87, ERa coact pot inactive, Smad3 FoxH1 inh inactive and ERa coact inh inactive.
`CSc1ccccc1NC(=O)c1noc2c1CCC2` gave Candida biofilm inactive, ERb SRC1 inh 86.3, ERa coact pot inactive, Smad3 FoxH1 inh inactive and ERa coact inh 91.7[fluorescence artefact?].
Screening CCOc1[nH]c(/N=C/c2ccco2)c(C#N)c1C#N returned Candida biofilm inactive, ERb SRC1 inh 60, ERa coact pot inactive, Smad3 FoxH1 inh inactive and ERa coact inh inactive.
Screening C[C@H](Oc1ccc(Oc2cnc3ccc(Cl)cc3n2)cc1)C(=O)O returned Smad3 FoxH1 inh inactive.
`CCc1nc(N)c(C#N)c(-c2ccncc2)c1C` gave Candida biofilm inactive, ERb SRC1 inh inactive, ERa coact pot inactive, Smad3 FoxH1 inh inactive and ERa coact inh inactive.
CCCn1c(NCc2ccco2)nc2c1c(=O)n(C)c(=O)n2C was read as Candida biofilm inactive, ERb SRC1 inh 53[fluorescence artefact?], ERa coact pot inactive, Smad3 FoxH1 inh inactive and ERa coact inh 64[fluorescence artefact?].
For Cc1nn(C(C)C(=O)NCc2ccccc2Cl)c(=O)c2c1sc1ccccc12 (centres undefined) the results were Candida biofilm inactive, ERb SRC1 inh inactive, ERa coact pot inactive, Smad3 FoxH1 inh inactive and ERa coact inh inactive.
O[C@]1(c2ccccc2)c2ccccc2NC2=NCCN21 was read as Smad3 FoxH1 inh inactive.
N=C(N)SCc1ccc(Cl)cc1Cl (tested in a mixture with another compound) was read as Smad3 FoxH1 inh inactive.
For Cc1cc(C)n2nc(C(=O)OCCOc3ccc(F)cc3)nc2n1 the results were Candida biofilm inactive, ERb SRC1 inh inactive, ERa coact pot inactive, Smad3 FoxH1 inh inactive and ERa coact inh inactive.
`OCCCNCc1ccncc1` gave Smad3 FoxH1 inh inactive.
`CC[C@H](CN(C)C)C(=O)c1ccco1` gave Smad3 FoxH1 inh inactive.
Cc1nn(C)c(C)c1NC(=O)CSc1nc(Cc2ccccc2)nc2c1cnn2-c1ccccc1 was read as Candida biofilm inactive, ERb SRC1 inh 56.0[fluorescence artefact?], ERa coact pot inactive, Smad3 FoxH1 inh inactive and ERa coact inh 81.8[fluorescence artefact?].
For CN1CCc2c(sc3c2C(=O)NC(c2cn(Cc4ccccc4)c4ccccc24)N3)C1 (centres undefined) the results were Candida biofilm inactive, ERb SRC1 inh 64[fluorescence artefact?], ERa coact pot inactive, Smad3 FoxH1 inh inactive and ERa coact inh 90[fluorescence artefact?].
Screening COc1cc(NC(=O)CCNC(=O)Cn2cnc3ccccc3c2=O)cc(OC)c1OC returned Candida biofilm inactive, ERb SRC1 inh inactive, ERa coact pot inactive, Smad3 FoxH1 inh inactive and ERa coact inh 83[fluorescence artefact?].
CCCCN(CCCC)S(=O)(=O)c1ccc(NC(=O)Cc2cccs2)cc1 was read as Candida biofilm inactive, ERb SRC1 inh 67, ERa coact pot inactive, Smad3 FoxH1 inh inactive and ERa coact inh 67[fluorescence artefact?].
`Cc1ccccc1-n1c(Cn2c(=O)sc3ccccc32)nnc1SCC(=O)NCC1CCCO1` (centres undefined) gave Candida biofilm inactive, ERb SRC1 inh inactive, ERa coact pot inactive, Smad3 FoxH1 inh inactive and ERa coact inh inactive.
For CCCN(CCC)S(=O)(=O)c1ccc(NC(=O)Cc2cccs2)cc1 the results were Candida biofilm inactive, ERb SRC1 inh inactive, ERa coact pot inactive, Smad3 FoxH1 inh inactive and ERa coact inh 63.
Cc1cc(OCC(=O)Nc2cc(-c3nn4c(C)nnc4s3)ccc2C)ccc1Cl was read as Candida biofilm inactive, ERb SRC1 inh inactive, ERa coact pot 621[fluorescence artefact?], Smad3 FoxH1 inh inactive and ERa coact inh inactive.
Screening CCOC(=O)c1c(C)oc2c1c(C(c1cccnc1)N1CCN(C)CC1)c(O)c1ccccc12 (centres undefined) returned Candida biofilm inactive, ERb SRC1 inh 64[fluorescence artefact?], ERa coact pot inactive, Smad3 FoxH1 inh inactive and ERa coact inh 77[fluorescence artefact?].
For OCCN(CCO)c1ncnc2c1sc1nc(N3CCOCC3)c3c(c12)CCCC3 the results were Candida biofilm inactive, ERb SRC1 inh inactive, ERa coact pot inactive, Smad3 FoxH1 inh inactive and ERa coact inh inactive.
`COc1ccc(C(=O)c2c(C(F)(F)F)oc3c2C(=O)c2ccccc2C3=O)cc1` gave Candida biofilm inactive, ERb SRC1 inh 68, ERa coact pot inactive, Smad3 FoxH1 inh inactive and ERa coact inh inactive.
For CCc1ccc(NC(=O)c2noc3c2CCCCC3)cc1 the results were Candida biofilm inactive, ERb SRC1 inh inactive, ERa coact pot inactive, Smad3 FoxH1 inh inactive and ERa coact inh inactive.
`COc1ccc2nc(NC(=O)Cc3cccs3)sc2c1` gave Candida biofilm inactive, ERb SRC1 inh inactive, ERa coact pot inactive, Smad3 FoxH1 inh inactive and ERa coact inh inactive.
`CCCCOC(=O)Cn1c2ccc(OC)cc2c2nc3ccccc3nc21` gave Candida biofilm inactive, ERb SRC1 inh inactive, ERa coact pot 227[fluorescence artefact?], Smad3 FoxH1 inh inactive and ERa coact inh 53[fluorescence artefact?].
Screening COc1ccc(NS(=O)(=O)c2ccc(SC)cc2)cc1 returned Candida biofilm inactive, ERb SRC1 inh inactive, ERa coact pot inactive, Smad3 FoxH1 inh inactive and ERa coact inh inactive.
For COC(=O)c1cc2sc(Cl)cc2n1CC(=O)Nc1ccc(OC)c(OC)c1OC the results were Candida biofilm inactive, ERb SRC1 inh inactive, ERa coact pot inactive, Smad3 FoxH1 inh inactive and ERa coact inh 54[fluorescence artefact?].
Screening COc1ccc(OCC(=O)Nc2cc(-c3nn4c(C)nnc4s3)ccc2C)cc1 returned Candida biofilm inactive, ERb SRC1 inh inactive, ERa coact pot 276[fluorescence artefact?], Smad3 FoxH1 inh inactive and ERa coact inh inactive.
O=C(NC1CCCCC1)c1noc2c1CCCCC2 was read as Candida biofilm inactive, ERb SRC1 inh 61.3[fluorescence artefact?], ERa coact pot inactive, Smad3 FoxH1 inh inactive and ERa coact inh 50.4[fluorescence artefact?].
Screening CCOC(=O)c1sc(NC(=O)CNC(=O)Cn2cnc3sc(C)c(C)c3c2=O)nc1C returned Candida biofilm inactive, ERb SRC1 inh inactive, ERa coact pot 226, Smad3 FoxH1 inh inactive and ERa coact inh inactive.
`CSc1ccc(S(=O)(=O)Nc2ccc(F)cc2)cc1` gave Candida biofilm inactive, ERb SRC1 inh inactive, ERa coact pot inactive, Smad3 FoxH1 inh inactive and ERa coact inh 67[fluorescence artefact?].
CCc1nc(N)nc(N)c1-c1ccc(Cl)cc1 was read as Candida biofilm inactive, ERb SRC1 inh inactive, ERa coact pot 246, Smad3 FoxH1 inh inactive and ERa coact inh inactive.
For CCCCN(CC)C(=O)Cn1cnc2ccc(S(=O)(=O)N3CCC(C)CC3)cc2c1=O the results were Candida biofilm inactive.
`COc1ccc(CN2C(=O)c3cccnc3C2O)cc1` (centres undefined) gave Candida biofilm inactive, ERb SRC1 inh inactive, ERa coact pot 394[fluorescence artefact?], Smad3 FoxH1 inh inactive and ERa coact inh inactive.
`NNC(=O)[C@@H](O)[C@H](O)C(=O)NN` gave Smad3 FoxH1 inh inactive.
For c1ccc(COc2ccc(OCCCN3CCCCC3)cc2)cc1 the results were Candida biofilm inactive, ERb SRC1 inh inactive, ERa coact pot inactive, Smad3 FoxH1 inh inactive and ERa coact inh 63[fluorescence artefact?].
